Laboratory results taken from the supplement of paper PMC7366291.
Counter-ions that a name gives are not always drawn. ± gives the standard deviation.

Each compound was assayed on Danio rerio Tg(wt1b:EGFP) embryo, pronephros (assay: glomerular separation, fold change vs DMSO control; higher = glomeruli further apart (abnormal)). Details: 25 µM; exposure: 24-48 hpf.
Summary of the method: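 Distances and angles describing the pronephros were computed by a Fiji macro from 16 reference points set manually on maximum projections of dorsal images. These images came from dechorionated Tg(wt1b:EGFP) zebrafish embryos held in agarose-filled 96-well plates after exposure to 25 μM compound in 0.5% DMSO, in HEPES-buffered E3 with 0.003% PTU, from 24 to 48 hpf at 28.5°C. Any value more than 2 SD from the feature mean was excluded. Features are stated as fold change relative to the mean of same-day DMSO-treated embryos.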
With `Cc1cccc(C)c1NC(=O)CN1CCN(CCCC(c2ccc(F)cc2)c2ccc(F)cc2)CC1` [Lidoflazine] the glomerular separation was 3 ± 1.2.
Compound `O=C(N/N=C/c1ccc([N+](=O)[O-])o1)c1ccc(O)cc1` [Nifuroxazide] has a glomerular separation of 0.916 ± 0.47.
With `COc1cc(OC)c(C(=O)CCCN2CCCC2)c(OC)c1` [Buflomedil hydrochloride] the glomerular separation was 1.14 ± 0.33.
With `CC(C)(C)C(=O)OCOC(=O)[C@@H]1N2C(=O)[C@@H](NC(=O)[C@H](N)c3ccccc3)[C@H]2SC1(C)C` [Pivampicillin] the glomerular separation was 1.14 ± 0.47.
`N[C@@H](C(=O)N[C@@H]1C(=O)N2C(C(=O)O)=C(Cl)CC[C@H]12)c1ccccc1` [Loracarbef] gave a glomerular separation of 1.06 ± 0.25.
Compound `CC[N+](CC)(CC)CCC(O)(c1ccccc1)C1CCCCC1` (stereo not given) [Tridihexethyl chloride] has a glomerular separation of 1.14 ± 0.4.
Work on `C#CCN(C)CCCOc1ccc(Cl)cc1Cl` [Clorgyline hydrochloride] yielded a glomerular separation of 0.959 ± 0.32.
Work on `CC[N+](C)(C)c1cccc(O)c1` [Edrophonium chloride] yielded a glomerular separation of 1.26 ± 0.22.
Compound `NC(CO)C(=O)NNCc1ccc(O)c(O)c1O` (stereo not given) [Benserazide hydrochloride] has a glomerular separation of 1.17 ± 0.44.
In the case of `O=C(OCC(O)CO)c1ccccc1Nc1ccnc2cc(Cl)ccc12` (stereo not given) [Glafenine hydrochloride], the glomerular separation is reported as 1.05 ± 0.26.
`COc1ccccc1OCC(O)COC(N)=O` (stereo not given) [Methocarbamol] showed a glomerular separation of 1.02 ± 0.45.
`OCCN1C[C@H](O)[C@@H](O)[C@H](O)[C@H]1CO` [Miglitol] gave a glomerular separation of 1.12 ± 0.48.
Work on `OC(CCCN1CCCCC1)(c1ccccc1)c1ccccc1` [Diphenidol hydrochloride] yielded a glomerular separation of 0.854 ± 0.23.
`CCCN(CCC)C(=O)C(CCC(=O)O)NC(=O)c1ccccc1` (stereo not given) [Proglumide] was tested, and the glomerular separation was 0.949 ± 0.28.
Work on `c1cnc(N2CCN(Cc3ccc4c(c3)OCO4)CC2)nc1` [Piribedil hydrochloride] yielded a glomerular separation of 1.01 ± 0.4.
`CCc1cc(C(N)=S)ccn1` [Ethionamide] gave a glomerular separation of 0.955 ± 0.39.
In the case of `Cc1ccccc1OCC(O)CO` (stereo not given) [Mephenesin], the glomerular separation is reported as 1.06 ± 0.57.
In the case of `CN(C)CCOC(c1ccc(Cl)cc1)c1ccccn1` (stereo not given) [Carbinoxamine maleate salt], the glomerular separation is reported as 0.746 ± 0.34.
`CO[C@H]1/C=C/O[C@@]2(C)Oc3c(C)c(O)c4c(O)c(c(/C=N/N5CCN(C6CCCC6)CC5)c(O)c4c3C2=O)NC(=O)/C(C)=C\C=C\[C@H](C)[C@H](O)[C@@H](C)[C@@H](O)[C@@H](C)[C@H](OC(C)=O)[C@@H]1C` [Rifapentine] was tested, and the glomerular separation was 0.895 ± 0.2.
`Clc1cccc(Cl)c1NC1=NCCN1` [Clonidine hydrochloride] was tested, and the glomerular separation was 0.954 ± 0.35.
`COc1ccnc(C[S+]([O-])c2nc3cc(OC(F)F)ccc3[nH]2)c1OC` (stereo not given) [Pantoprazole sodium] was tested, and the glomerular separation was 1.04 ± 0.33.
`Nc1nc(=O)n([C@@H]2CS[C@H](CO)O2)cc1F` [(-)-Emtricitabine] gave a glomerular separation of 1.08 ± 0.4.
Compound `CC[C@H]1OC(=O)[C@H](C)[C@@H](O[C@H]2C[C@@](C)(OC)[C@@H](O)[C@H](C)O2)[C@H](C)[C@@H](O[C@@H]2O[C@H](C)C[C@H](N(C)C)[C@H]2O)[C@](C)(O)C[C@@H](C)CN(C)[C@H](C)[C@@H](O)[C@]1(C)O` [Azithromycin] has a glomerular separation of 0.933 ± 0.41.
Compound `CCCOc1ccccc1-c1nc2[nH]nnc2c(=O)[nH]1` [Zaprinast] has a glomerular separation of 1.56 ± 0.95.
`Cc1cc(C(=O)NNCc2ccccc2)no1` [Isocarboxazid] gave a glomerular separation of 1.01 ± 0.72.
`CCN(CC)CCOC(=O)C(Cc1cccc2ccccc12)CC1CCCO1` (stereo not given) [Nafronyl oxalate] was tested, and the glomerular separation was 1.2 ± 0.63.
Work on `CN(C(=O)C(Cl)Cl)c1ccc(OC(=O)c2ccco2)cc1` [Diloxanide furoate] yielded a glomerular separation of 2.17 ± 1.
`CN(CCCCCCCCCCN(C)C(=O)Oc1cccc([N+](C)(C)C)c1)C(=O)Oc1cccc([N+](C)(C)C)c1` [Demecarium bromide] showed a glomerular separation of 1.54 ± 0.77.
With `OC(CCN1CCCC1)(c1ccccc1)C1CCCCC1` (stereo not given) [Procyclidine hydrochloride] the glomerular separation was 0.639 ± 0.26.
`N/C(=N\C(=O)c1nc(Cl)c(N)nc1N)NCc1ccccc1` [Benzamil hydrochloride] gave a glomerular separation of 0.935 ± 0.43.
In the case of `CN1CCOC(c2ccccc2)c2ccccc2C1` (stereo not given) [Nefopam hydrochloride], the glomerular separation is reported as 0.828 ± 0.19.
With `CN1CCN(CCCN2c3ccccc3Sc3ccc(Cl)cc32)CC1` [Prochlorperazine dimaleate] the glomerular separation was 1.05 ± 0.37.
For `CCCCCCCN(CC)CCCC(O)c1ccc(NS(C)(=O)=O)cc1` (stereo not given) [Ibutilide fumarate], the glomerular separation was 0.897 ± 0.24.
Compound `Cc1ccc(-c2ncc(Cl)cc2-c2ccc(S(C)(=O)=O)cc2)cn1` [Etoricoxib] has a glomerular separation of 0.967 ± 0.19.
For `CN1CCN(CCCN2c3ccccc3Sc3ccc(S(=O)(=O)N(C)C)cc32)CC1` [Thioproperazine dimesylate], the glomerular separation was 0.945 ± 0.3.
For `COc1cc2nc(N3CCN(C(=O)C4CCCO4)CC3)nc(N)c2cc1OC` (stereo not given) [Terazosin hydrochloride], the glomerular separation was 0.764 ± 0.26.
For `O=c1[nH]cc(F)c(=O)[nH]1` [5-fluorouracil], the glomerular separation was 0.802 ± 0.22.
Work on `Cc1ncc([N+](=O)[O-])n1CC(O)CCl` (stereo not given) [Ornidazole] yielded a glomerular separation of 0.923 ± 0.39.
Compound `COc1ccccc1O` [Guaiacol] has a glomerular separation of 1.03 ± 0.3.
Work on `Cc1ccc(-c2cc(C(F)(F)F)nn2-c2ccc(S(N)(=O)=O)cc2)cc1` [Celecoxib] yielded a glomerular separation of 0.968 ± 0.38.
